# Data from the supplement of paper PMC13172266.
# Where a name gives a salt, the structure may show the parent alone.
# Experiments:
# Assay in all cases: cell proliferation relative to vehicle (% of vehicle); higher = less growth inhibition
# Details in all cases: 72 h
# [1] = test system: U2932 TK216-resistant clone 2
# Outline: (§1)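 Each of 348 targeted inhibitors was tested at 500 nM or 50 nM for 72 h on U2932 cells, both parental and two clones resistant to an ETS-targeting agent. Readout was by MTT with absorbance read on a Cytation 3. Proliferation appears as percent of proliferating cells relative to vehicle (DMSO).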
# [2] = test system: U2932 TK216-resistant clone 3
# Outline: as §1
# U2932 parental = test system: U2932 parental
# Outline: as §1
SMILES,cell proliferation ([1]; 50 nM),cell proliferation ([1]; 500 nM),cell proliferation ([2]; 50 nM),cell proliferation ([2]; 500 nM),cell proliferation (U2932 parental; 50 nM),cell proliferation (U2932 parental; 500 nM)
COc1cc(OCc2cccc(-c3ccccc3)c2C)cc(OC)c1CN1CCCC[C@H]1C(=O)O [PD-1/PD-L1 inhibitor 1],103,99.6,96.8,104,101,95.3
CN(C)Cc1c(C(=O)NCCOc2ccc(C(=O)NO)cc2)oc2ccccc12,99.6,40.3,91.6,47.6,81.5,32.6
CN1CCC(CNc2ccc3ncc(-c4cccc(OC(F)(F)F)c4)n3n2)CC1 [SGI-1776 free base],103,86.7,105,82.4,95.5,94.1
FC(F)c1nc2ccccc2n1-c1nc(N2CCOCC2)nc(N2CCOCC2)n1,95.8,42.5,93.6,46,89.9,46.8
CCCC(CCC)C(=O)O [Valproic acid sodium salt (Sodium valproate)],98.2,101,103,94.2,106,97.6
Cn1cc(-c2ccc3nnc(C(F)(F)c4ccc5ncccc5c4)n3n2)cn1,102,103,106,113,99.8,99.2
COc1ccc(-c2ccc3ncc4c(c3c2)n(-c2ccc(N3CCNCC3)c(C(F)(F)F)c2)c(=O)n4C)cn1,15.8,-0.777,30.9,0.399,19.7,1.95
CCCCCCNC(=O)n1cc(F)c(=O)[nH]c1=O [Carmofur],98.3,101,104,99.8,102,103
C[C@@H](O[C@H]1OCCN(Cc2n[nH]c(=O)[nH]2)[C@H]1c1ccc(F)cc1)c1cc(C(F)(F)F)cc(C(F)(F)F)c1 [Aprepitant],109,106,101,97.4,108,98.5
CN(Cc1cnc2nc(N)nc(N)c2n1)c1ccc(C(=O)N[C@@H](CCC(=O)O)C(=O)O)cc1 [Methotrexate],102,37.1,102,67.8,99.4,29.9
O=C(O)c1ccc(Nc2ncc3c(n2)-c2ccc(Cl)cc2C(c2c(F)cccc2F)=NC3)cc1,104,80.2,112,86.2,99.6,65.5
COc1cc(CCc2cc(NC(=O)c3ccc(N4CC(C)NC(C)C4)cc3)n[nH]2)cc(OC)c1 (configuration not stated),102,101,103,102,98.4,95.6
CCC[C@H](NC(=O)/C(C#N)=C/c1cccc(Br)n1)c1ccccc1 [Degrasyn (WP1130)],105,102,106,94.8,92.5,86.4
O=C(O)CCNc1cc(N2CCc3ccccc3CC2)nc(-c2ccccn2)n1,103,100,105,102,99.3,99.8
NC(=O)c1ccc(I)c([N+](=O)[O-])c1 [Iniparib (BSI-201)],107,98.2,105,103,97,102
COc1ccc(S(=O)(=O)N(CCO)c2ccccc2CN(C)C/C=C/c2ccc(Cl)cc2)cc1 [KN-93 Phosphate],103,90.8,105,90.1,102,89.6
Cc1ccc(Nc2nccc(N(C)c3ccc4c(C)n(C)nc4c3)n2)cc1S(N)(=O)=O [Pazopanib HCl],110,102,101,99.6,95.2,105
O=C(O)C1(C(=O)O)CCC1.[NH2-].[NH2-].[Pt+2] [Carboplatin],99.7,104,90.2,99.1,104,95.3
O=C(NCc1ccncc1)C12CC3CC(C1)CC(c1ccc(Cl)cc1)(C3)C2,105,91.5,105,98.3,98.2,98.2
O=c1oc2c(O)c(O)cc3c(=O)oc4c(O)c(O)cc1c4c23 [Ellagic acid],99,110,106,107,101,100
c1ccc(Cn2c(-c3ccc(OC[C@H](C4CCNCC4)n4c(-c5ccccc5)nc5ccccc54)cc3)nc3ccccc32)cc1 [Deltarasin],102,88,98.8,83.6,103,91.4
C[C@@H]1CN(CC(=O)Nc2ccc3c(c2)Cc2cccc(-c4cc(=O)cc(N5CCOCC5)o4)c2S3)C[C@H](C)O1,102,101,103,97,105,111
Cc1nc(N)sc1-c1ccnc(Nc2ccc(N3CCOCC3)cc2)n1,91.2,103,99.5,103,103,95.8
CCn1c2ccccc2c2cc(Nc3ccnc(NCCCN4CCOCC4)n3)ccc21,85.4,91,74.8,88.1,83.6,91.7

SMILES,cell proliferation ([1]; 50 nM),cell proliferation ([1]; 500 nM),cell proliferation ([2]; 50 nM),cell proliferation ([2]; 500 nM),cell proliferation (U2932 parental; 50 nM),cell proliferation (U2932 parental; 500 nM)
O=C(O)c1ccc(-c2c[nH]c3ncc(-c4ccccc4)cc23)cc1C1CCCC1,107,100,97.4,105,105,107
CCO[C@@H]1OC(=O)C[C@@H]1NC(=O)[C@@H]1CCCN1C(=O)[C@@H](NC(=O)c1ccc(N)c(Cl)c1)C(C)(C)C,105,105,101,102,95.4,98.2
CCCCC(C=O)NC(=O)C(CC(C)C)NC(=O)C(CC(C)C)NC(C)=O (configuration not stated),107,12.7,106,24.2,103,39.6
Cn1cc(CNCC2CCN(c3ncc(C(=O)NO)cn3)CC2)c2ccccc21,8.61,5.78,11.4,10.2,4.68,0.113
C=C1/C(=C\C=C2/CCC[C@]3(C)[C@@H]([C@H](C)/C=C/[C@H](C)C(C)C)CC[C@@H]23)C[C@@H](O)C[C@@H]1O [Doxercalciferol],104,92.2,101,103,105,98.5
CC(C)(C)c1cc(NC(=O)Nc2ccc(-c3cn4c(n3)sc3cc(OCCN5CCOCC5)ccc34)cc2)no1 [Quizartinib (AC220)],95.7,97.3,95,90.2,101,102
CCCCCOC(=O)Nc1nc(=O)n([C@@H]2O[C@H](C)[C@@H](O)[C@H]2O)cc1F [Capecitabine],103,105,104,108,99.9,98.3
NC(=O)c1ncn([C@@H]2O[C@H](CO)[C@@H](O)[C@H]2O)c1O [Mizoribine],104,108,100,99.7,104,102
Cc1ccc(-c2cc(C(F)(F)F)nn2-c2ccc(S(N)(=O)=O)cc2)cc1 [Celecoxib],99.8,95.6,104,98.7,101,100
"O=C(CCCCCCC(=O)Nc1ccccc1)NO [Vorinostat (SAHA, MK0683)]",108,91.3,107,88.9,98.2,81.6
CCOC(=O)c1[nH]c2cc(Cl)ccc2c1C(C(=O)NC(C)(C)C)N(C=O)Cc1ccc(Cl)cc1 (configuration not stated),106,92.2,103,95.6,97.7,93.4
O=c1c(O)c(-c2ccc(O)c(O)c2)oc2cc(O)cc(O)c12 [Quercetin],110,119,108,106,101,106
Nc1nc(F)nc2c1ncn2[C@@H]1O[C@H](CO)[C@@H](O)[C@@H]1O [Fludarabine],107,97.8,103,96.4,103,97.3
COc1cccc(-c2cc(F)ccc2C2Cc3nc(N)nc(C)c3C(=O)N2)n1 (configuration not stated),6.3,4.81,22.6,18.7,7.13,6.37
CN1CCN(Cc2ccc(-c3cnc4[nH]cc(-c5ccc6[nH]ccc6c5)c4c3)cc2)CC1,96.6,91.2,97.2,85.4,92.5,101
CO[C@H]1C[C@@H]2CC[C@@H](C)[C@@](O)(O2)C(=O)C(=O)N2CCCC[C@H]2C(=O)O[C@H]([C@H](C)C[C@@H]2CC[C@@H](OCCO)[C@H](OC)C2)CC(=O)[C@H](C)/C=C(\C)[C@@H](O)[C@@H](OC)C(=O)[C@H](C)C[C@H](C)/C=C/C=C/C=C/1C [Everolimus (RAD001)],65.8,65.5,64.2,66.5,55.5,59.1
CCCS(=O)(=O)Nc1ccc(F)c(C(=O)c2c[nH]c3ncc(Cl)cc23)c1F,99.4,97.3,106,106,95.1,95.6
COc1ccc(C(=O)C2CCN(CC(=O)N(Cc3nc4c(c(=O)[nH]3)COCC4)CC3CC3)CC2)cc1,99.7,95.3,92.2,93.6,97.7,97.5
OCCn1cc(-c2cnc3nnn(Cc4ccc5ncccc5c4)c3n2)cn1,111,107,105,107,99.4,104
"Nc1cc(C(F)(F)F)c(-c2cc(N3CCOCC3)nc(N3CCOCC3)n2)cn1 [BKM120 (NVP-BKM120, Buparlisib)]",112,77.9,96.2,72.4,97.7,78.5
CCCCCCCCCCCCCCCCCCOP(=O)([O-])OC1CC[N+](C)(C)CC1 [Perifosine (KRX-0401)],98.7,93.4,113,110,96.7,102
C[C@]1(O)C[C@@H](c2nc(-c3ccc4ccc(-c5ccccc5)nc4c3)c3c(N)nccn32)C1 [OSI-906 (Linsitinib)],104,95.1,95.7,99.4,99.3,99.7
CC(C)N(CCCNC(=O)Nc1ccc(C(C)(C)C)cc1)C[C@H]1O[C@@H](n2cc(Br)c3c(N)ncnc32)[C@H](O)[C@@H]1O,108,100,105,96.1,96.7,100
